For some of these results: Entries with a potency or affinity are not part of this list.
Assays:
Parameters in all cases: scale not given: direction of the effect not stated beside the values
[1] = target: Protein translocase subunit SecA (Escherichia coli (strain K12)) (UniProt P10408); assay: Assay to Identify E. coli SecA ATPase Inhibitors; format: functional; details: 30 µM
[2] = target: T1, Ubiquitin-activating enzyme e1, putative (Leishmania donovani (strain BPK282A1)) (UniProt E9BSI1); assay: Leishmania donovani Ubiquitin Activating Enzyme (LdE1); format: functional; details: 30 µM
T1 sequence (whole entry): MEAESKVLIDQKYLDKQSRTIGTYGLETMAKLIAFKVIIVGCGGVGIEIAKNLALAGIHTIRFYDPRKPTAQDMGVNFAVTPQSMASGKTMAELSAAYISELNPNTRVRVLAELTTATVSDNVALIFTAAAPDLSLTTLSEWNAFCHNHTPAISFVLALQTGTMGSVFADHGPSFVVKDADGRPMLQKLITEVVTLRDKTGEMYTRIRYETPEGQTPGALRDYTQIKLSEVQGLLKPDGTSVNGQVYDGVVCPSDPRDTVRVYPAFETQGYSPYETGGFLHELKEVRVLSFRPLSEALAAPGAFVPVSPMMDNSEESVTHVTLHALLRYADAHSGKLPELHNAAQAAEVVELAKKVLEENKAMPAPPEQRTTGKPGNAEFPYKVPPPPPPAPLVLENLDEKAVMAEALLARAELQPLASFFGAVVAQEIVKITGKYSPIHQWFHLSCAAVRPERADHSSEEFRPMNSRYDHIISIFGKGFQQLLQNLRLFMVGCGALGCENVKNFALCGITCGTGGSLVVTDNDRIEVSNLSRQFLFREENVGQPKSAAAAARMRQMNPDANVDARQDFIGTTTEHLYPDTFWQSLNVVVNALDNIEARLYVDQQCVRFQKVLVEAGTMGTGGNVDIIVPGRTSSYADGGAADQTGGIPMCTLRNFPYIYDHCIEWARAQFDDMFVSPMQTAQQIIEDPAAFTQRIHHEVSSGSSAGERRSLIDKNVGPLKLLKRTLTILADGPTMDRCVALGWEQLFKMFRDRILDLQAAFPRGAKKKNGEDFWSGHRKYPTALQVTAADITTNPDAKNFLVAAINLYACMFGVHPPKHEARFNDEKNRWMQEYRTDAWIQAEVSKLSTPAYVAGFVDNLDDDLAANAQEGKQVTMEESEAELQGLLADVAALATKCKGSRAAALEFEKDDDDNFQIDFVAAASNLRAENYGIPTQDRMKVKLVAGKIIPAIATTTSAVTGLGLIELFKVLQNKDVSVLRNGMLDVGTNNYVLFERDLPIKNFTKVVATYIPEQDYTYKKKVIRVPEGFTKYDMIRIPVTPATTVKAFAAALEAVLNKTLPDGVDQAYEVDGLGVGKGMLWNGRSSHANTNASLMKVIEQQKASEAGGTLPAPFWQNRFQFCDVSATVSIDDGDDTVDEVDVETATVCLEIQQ

[3] = target: AMP-activated protein kinase, AMPK (Homo sapiens) (UniProt P54646+O43741+P54619+Q9UGJ0+Q9Y478+Q13131+Q9UGI9); assay: AMP-dependent Kinase enzyme assay. An in vitro enzyme assay that detects ADP turnover that is directly proportional to AMPK activity. This uses naive AMPK that is activated during the assay with MK-8722; format: functional; details: 30 µM
[4] = target: Sialic acid-binding Ig-like lectin 9 (Homo sapiens) (UniProt Q9Y336); assay: Hs-Siglec9 ALPHAscreen SOP 20170721; details: 10 µM
Sialic acid-binding Ig-like lectin 9 (Homo sapiens), sequence (Q9Y336 whole entry): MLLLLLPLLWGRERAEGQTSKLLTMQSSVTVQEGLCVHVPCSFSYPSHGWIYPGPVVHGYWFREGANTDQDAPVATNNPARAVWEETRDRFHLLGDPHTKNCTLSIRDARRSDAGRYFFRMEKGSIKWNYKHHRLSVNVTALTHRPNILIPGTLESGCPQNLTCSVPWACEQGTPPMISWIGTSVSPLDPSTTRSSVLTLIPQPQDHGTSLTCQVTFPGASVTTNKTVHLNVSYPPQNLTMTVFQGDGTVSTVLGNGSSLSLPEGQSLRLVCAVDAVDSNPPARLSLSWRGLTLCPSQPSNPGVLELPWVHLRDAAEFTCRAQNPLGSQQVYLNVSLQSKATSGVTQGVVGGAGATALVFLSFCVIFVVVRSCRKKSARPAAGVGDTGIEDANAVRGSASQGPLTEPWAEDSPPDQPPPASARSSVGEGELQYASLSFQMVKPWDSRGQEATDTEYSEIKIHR

Trypanosoma cruzi = assay: Trypanosoma cruzi phosphomannomutase and mannose-1-phosphate guanylyltransferase assay; format: functional; details: 10 µM
[5] = target: T2, Arginase-2, mitochondrial (Homo sapiens) (UniProt P78540); assay: in vitro enzyme assay to detect the production of urea directly proportional to the activity of Arginase II; format: functional; details: 33.3 µM; further: in the data most compounds retested in dose-response had high values
T2 sequence (whole entry): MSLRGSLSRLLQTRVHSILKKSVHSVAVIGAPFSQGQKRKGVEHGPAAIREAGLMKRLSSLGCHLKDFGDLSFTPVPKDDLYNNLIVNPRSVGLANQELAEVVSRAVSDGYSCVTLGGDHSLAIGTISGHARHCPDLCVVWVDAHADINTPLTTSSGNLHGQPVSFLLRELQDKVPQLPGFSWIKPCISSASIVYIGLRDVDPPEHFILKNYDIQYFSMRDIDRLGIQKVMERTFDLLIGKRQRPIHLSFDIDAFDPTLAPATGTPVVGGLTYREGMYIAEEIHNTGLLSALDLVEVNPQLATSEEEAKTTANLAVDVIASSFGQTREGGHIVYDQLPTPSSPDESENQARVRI

[6] = target: T3, Proteasome subunit beta (Trypanosoma cruzi) (UniProt O96673); assay: Trypanosoma cruzi proteasome chymotrypsin-like activity (TcProtChymo) assay.; further: in the data most compounds retested in dose-response had high values; format: functional; details: 9.37 µM
T3 sequence (whole entry): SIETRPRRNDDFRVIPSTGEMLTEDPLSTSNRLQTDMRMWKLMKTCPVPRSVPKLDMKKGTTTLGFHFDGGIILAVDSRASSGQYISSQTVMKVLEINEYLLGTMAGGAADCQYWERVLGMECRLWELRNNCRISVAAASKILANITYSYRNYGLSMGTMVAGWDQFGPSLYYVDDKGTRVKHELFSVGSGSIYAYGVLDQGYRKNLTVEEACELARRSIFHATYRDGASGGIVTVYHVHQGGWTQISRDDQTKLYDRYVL

Homo sapiens = species on record: Homo sapiens; assay: To identify inhibition of the IFN signalling (Jak-Stat) pathway via expression of an eGFP reporter gene under the control of an IFN-stimulated response element (ISRE) containing MxA promoter.; format: functional; details: 30 µM
[7] = target: T4, Tyrosyl-tRNA synthetase, putative (Trypanosoma cruzi (strain CL Brener)) (UniProt Q4DSP6); assay: Trypanosoma cruzi tyrosyl tRNA synthetase (TcYRS) _High Tyrosine SOP; format: functional; details: 30 µM; further: in the data most compounds retested in dose-response had high values
T4 sequence (whole entry): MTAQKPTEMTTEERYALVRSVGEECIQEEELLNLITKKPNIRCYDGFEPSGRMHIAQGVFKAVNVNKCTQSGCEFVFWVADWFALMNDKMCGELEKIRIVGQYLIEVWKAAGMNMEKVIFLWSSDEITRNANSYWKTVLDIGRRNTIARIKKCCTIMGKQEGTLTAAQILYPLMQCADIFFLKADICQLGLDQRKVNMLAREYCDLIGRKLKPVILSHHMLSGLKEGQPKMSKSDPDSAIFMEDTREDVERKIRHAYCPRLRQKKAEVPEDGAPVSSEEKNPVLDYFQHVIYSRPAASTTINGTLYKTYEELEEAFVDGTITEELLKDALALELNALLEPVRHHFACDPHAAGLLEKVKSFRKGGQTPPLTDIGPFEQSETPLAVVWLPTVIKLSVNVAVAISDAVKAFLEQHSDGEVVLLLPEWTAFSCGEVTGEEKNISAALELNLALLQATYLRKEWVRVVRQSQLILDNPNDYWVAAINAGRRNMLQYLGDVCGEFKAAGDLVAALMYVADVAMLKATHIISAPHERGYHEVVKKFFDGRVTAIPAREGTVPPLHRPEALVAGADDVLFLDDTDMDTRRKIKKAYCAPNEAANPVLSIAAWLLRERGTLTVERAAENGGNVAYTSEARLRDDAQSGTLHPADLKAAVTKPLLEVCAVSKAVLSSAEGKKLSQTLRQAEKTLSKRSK

[8] = target: T4, Tyrosyl-tRNA synthetase, putative (Trypanosoma cruzi (strain CL Brener)); assay: Trypanosoma cruzi tyrosyl tRNA synthetase (TcYRS) SOP; format: functional; details: 30 µM
[9] = target: Chromo domain-containing protein 1 (Saccharomyces cerevisiae (strain ATCC 204508 / S288c) (Baker's yeast)) (UniProt P32657); assay: ScCHD-1 Enzyme Inhibition Assay; format: functional; details: 30 µM; further: in the data most compounds retested in dose-response had high values
Chromo domain-containing protein 1 (Saccharomyces cerevisiae (strain ATCC 204508 / S288c) (Baker's yeast)), sequence (P32657 whole entry, the tested form may be a part): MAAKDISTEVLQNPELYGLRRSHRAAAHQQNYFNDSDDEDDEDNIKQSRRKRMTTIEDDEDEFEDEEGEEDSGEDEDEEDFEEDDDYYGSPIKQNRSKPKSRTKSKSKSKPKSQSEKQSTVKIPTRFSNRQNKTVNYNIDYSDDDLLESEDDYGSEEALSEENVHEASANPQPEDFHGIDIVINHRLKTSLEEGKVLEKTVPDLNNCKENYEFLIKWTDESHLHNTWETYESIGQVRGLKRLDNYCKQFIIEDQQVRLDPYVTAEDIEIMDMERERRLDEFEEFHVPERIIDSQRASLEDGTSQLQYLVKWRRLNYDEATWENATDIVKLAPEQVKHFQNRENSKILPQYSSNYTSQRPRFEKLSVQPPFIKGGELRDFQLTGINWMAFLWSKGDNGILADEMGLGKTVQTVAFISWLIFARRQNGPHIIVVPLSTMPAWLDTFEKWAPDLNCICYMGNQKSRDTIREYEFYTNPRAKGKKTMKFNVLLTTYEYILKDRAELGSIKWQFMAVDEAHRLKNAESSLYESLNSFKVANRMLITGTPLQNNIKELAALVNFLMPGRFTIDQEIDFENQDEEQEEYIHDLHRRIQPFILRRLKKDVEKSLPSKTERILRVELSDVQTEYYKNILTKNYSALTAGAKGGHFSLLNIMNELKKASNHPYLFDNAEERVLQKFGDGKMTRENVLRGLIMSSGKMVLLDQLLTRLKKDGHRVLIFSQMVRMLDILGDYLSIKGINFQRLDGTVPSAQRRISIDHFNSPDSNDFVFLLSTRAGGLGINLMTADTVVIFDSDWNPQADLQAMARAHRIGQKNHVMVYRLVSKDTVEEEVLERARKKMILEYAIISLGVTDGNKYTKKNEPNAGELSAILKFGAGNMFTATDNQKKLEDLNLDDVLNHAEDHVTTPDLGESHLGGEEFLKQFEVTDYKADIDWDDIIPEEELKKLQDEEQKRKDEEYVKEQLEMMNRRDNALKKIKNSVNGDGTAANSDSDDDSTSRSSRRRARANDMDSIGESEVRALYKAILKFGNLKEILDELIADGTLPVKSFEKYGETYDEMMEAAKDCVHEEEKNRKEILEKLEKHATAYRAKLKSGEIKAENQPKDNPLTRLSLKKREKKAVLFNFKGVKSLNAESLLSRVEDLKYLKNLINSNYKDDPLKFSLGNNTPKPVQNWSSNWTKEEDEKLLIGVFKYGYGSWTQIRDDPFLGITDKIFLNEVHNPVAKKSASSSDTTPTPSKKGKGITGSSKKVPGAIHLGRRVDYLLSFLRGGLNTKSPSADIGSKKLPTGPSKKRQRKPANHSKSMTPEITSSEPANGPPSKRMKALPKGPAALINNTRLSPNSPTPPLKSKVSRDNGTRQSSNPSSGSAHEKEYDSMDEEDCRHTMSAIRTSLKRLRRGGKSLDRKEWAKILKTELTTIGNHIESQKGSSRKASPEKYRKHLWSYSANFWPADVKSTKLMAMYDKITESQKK

Protein translocase subunit SecA (Escherichia coli (strain K12)), sequence (P10408 whole entry): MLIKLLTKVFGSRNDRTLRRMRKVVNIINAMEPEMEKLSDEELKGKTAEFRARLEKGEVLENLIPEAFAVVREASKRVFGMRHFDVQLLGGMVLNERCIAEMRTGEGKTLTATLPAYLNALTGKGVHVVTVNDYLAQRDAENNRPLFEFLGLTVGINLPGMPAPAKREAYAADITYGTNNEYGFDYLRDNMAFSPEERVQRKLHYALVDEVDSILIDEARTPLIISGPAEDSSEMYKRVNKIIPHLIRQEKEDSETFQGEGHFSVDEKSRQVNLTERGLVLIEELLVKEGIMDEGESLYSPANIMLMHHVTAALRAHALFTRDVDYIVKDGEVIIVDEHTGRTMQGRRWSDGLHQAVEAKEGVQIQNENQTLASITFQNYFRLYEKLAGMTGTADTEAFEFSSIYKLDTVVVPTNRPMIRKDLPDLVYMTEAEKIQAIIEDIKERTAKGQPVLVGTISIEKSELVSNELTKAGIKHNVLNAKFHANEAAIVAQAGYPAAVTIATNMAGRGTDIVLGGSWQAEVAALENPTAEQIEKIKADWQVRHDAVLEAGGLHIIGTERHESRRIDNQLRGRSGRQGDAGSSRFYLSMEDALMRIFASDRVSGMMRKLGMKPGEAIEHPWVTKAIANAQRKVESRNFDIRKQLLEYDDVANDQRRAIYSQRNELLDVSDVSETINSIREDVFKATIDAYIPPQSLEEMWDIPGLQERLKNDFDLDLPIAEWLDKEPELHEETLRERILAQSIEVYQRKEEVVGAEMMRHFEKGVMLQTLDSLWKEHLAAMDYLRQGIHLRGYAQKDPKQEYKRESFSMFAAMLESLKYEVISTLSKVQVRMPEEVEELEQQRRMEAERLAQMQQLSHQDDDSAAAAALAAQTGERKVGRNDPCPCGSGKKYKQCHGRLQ

SMILES	Percent Effect [1]	Percent Effect [2]	Percent Effect [3]	Percent Effect [4]	Percent Effect (Trypanosoma cruzi)	Percent Effect [5]	Percent Effect [6]	Percent Effect (Homo sapiens)	Percent Effect [7]	Percent Effect [8]	Percent Effect [9]
O=C(c1cccs1)N1C[C@H]2CC[C@@]3(N=C(c4ccccc4)NC3=O)[C@H]2C1	-1.64%	7.79%	0.0999%	7.14%	-2.06%	-4.14%	13.3%	9.87%	1.07%	13.6%	-0.884%
CO[C@H]1CCN(Cc2cccc(C)n2)[C@@H]2CN(Cc3cccnc3)C[C@H]12	-4.37%	13.7%	-4.89%	7.4%	12.3%	-3.99%	15.5%	6.58%	5.21%	6.17%	-8.06%
CS(=O)(=O)N1CCOCC2(CN(Cc3ccco3)CCO2)C1 (stereo not drawn)	-1.05%	5.48%	3.7%	1.39%	-1.19%	4.79%	5.39%	1.38%	6.25%	11.1%	0.698%
COCCN(C)CCN1CC2(CCN(C3CCCOC3)CC2)OC1=O (stereo not drawn)	-2.07%	20.8%	-4.24%	3.41%	0.295%	-11%	16.5%	11.4%	3.23%	18.5%	-6.77%
CC(=O)c1cccc(OCCCC(=O)NCC2CCCN2C)c1 (stereo not drawn)	-3.97%	13.2%	-2.69%	14.8%	3.57%	0%	11.7%	6.04%	10.3%	21.9%	-9.7%
CC(C)c1cc(NCC(O)c2ccc(F)cc2)n2nccc2n1 (stereo not drawn)	-2.04%	2.7%	10.8%	1.77%	1.35%	-4.29%	3.97%	38.1%	2.65%	7.32%	4.86%
Cc1nnc2n1CCN(Cc1csc(-c3ccc(F)cc3)n1)C2	-4.19%	5.41%	-2.56%	4.19%	8.26%	-4.62%	5.75%	4.35%	3.96%	15.8%	-6.22%
CCc1cccc(N2CCC(NC(=O)c3cc[nH]n3)CC2)c1	-4.19%	6.33%	8.15%	-6.72%	-3.59%	-5.38%	11.2%	28.6%	2.08%	5.06%	-20.9%

Reference: ChEMBL document CHEMBL3988442, “University of Dundee, Small-Polar-MMV Screening Library” (2021)
